Bioassay records: PubChem BioAssay, National Center for Advancing Translational Sciences (NCATS)
DRD3 antagonist: qHTS of D3 Dopamine Receptor Antagonist: qHTS; D(3) dopamine receptor (Homo sapiens), P35462; D3R cells, DiscoveRx beta-arrestin luminescence, antagonist mode; stronger effect = lower value; max response, negative = inhibition, %; 2.5% of 360,000 active; AID 652054, 2013; in the data active = max response below about -50%; inconclusive = no clear call, values can overlap the other calls; also: % is scaled to controls: 0 for no effect and ±100 for the full control effect
Target sequence (P35462 whole entry, looked up): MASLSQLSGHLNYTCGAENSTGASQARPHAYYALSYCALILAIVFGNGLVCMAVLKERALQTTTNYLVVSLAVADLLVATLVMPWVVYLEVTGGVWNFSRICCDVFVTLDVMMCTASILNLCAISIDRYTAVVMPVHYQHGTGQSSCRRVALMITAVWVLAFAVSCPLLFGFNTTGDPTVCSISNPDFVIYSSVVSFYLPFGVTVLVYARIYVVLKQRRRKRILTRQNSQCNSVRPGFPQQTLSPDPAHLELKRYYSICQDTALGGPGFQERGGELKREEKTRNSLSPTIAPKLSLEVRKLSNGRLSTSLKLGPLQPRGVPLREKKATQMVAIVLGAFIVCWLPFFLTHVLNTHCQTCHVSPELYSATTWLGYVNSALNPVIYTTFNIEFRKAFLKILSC
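Cells plated overnight at 1500 cells/well, then exposed to library compounds with dopamine controls for 90 minutes at 37 degrees C. DiscoveRx reagent added for 30–60 minutes at room temperature; luminescence read, quantitative HTS format.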
D1 agonist: Allosteric Agonists of the Human D1 Dopamine Receptor: qHTS; D(1A) dopamine receptor (Homo sapiens), P21728; HEK293 T-REx D1 cells, calcium flux, agonist mode; activation, % at 2 µM; 1% of 360,000 active; AID 504660, 2011; in the data active = activation above about 30%; also: 0% is about no effect
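Agonism was scored from calcium flux recorded over 180 s (1 read/s) after pintool compound addition, following a 10-cycle baseline. Cells were inducible force-coupled HEK293 TREx D1, plated overnight at 30 C and loaded with no-wash calcium dye.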
D3 ag: qHTS of D3 Dopamine Receptor Agonist: qHTS; D(3) dopamine receptor (Homo sapiens), P35462; D3R DiscoveRx beta-arrestin cells, luminescence, 90 min; 0.58% of 410,000 active; max activation, %; AID 652048, 2013; in the data active = max activation above about 30%; also: 0% is about no effect
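Cells at 1500/well, incubated overnight, then treated with pinned compounds (dopamine as control) for 90 min at 37 degrees C. DiscoveRx reagent added for 30 - 60 minutes at room temperature; luminescence read.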
D1 antag: Antagonist of Human D 1 Dopamine Receptor: qHTS | HEK293 TREx D1 cells, calcium flux, dopamine EC80; stronger effect = lower value | activity change, negative = inhibition, % at 10 µM | 3.2% of 360,000 active | AID 504652, 2011; in the data active = activity change below about -30%; also: % is scaled to controls: 0 for no effect and ±100 for the full control effect
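Kinetic fluorescence of a calcium dye serves as the read-out. D1-expressing Hek293 Trex cells, induced overnight at 30 C, are exposed to compound for 180 s before an EC80 dopamine addition, then read 180 s further.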
D1 PAM: Potentiators of Human D1 Dopamine Receptor: qHTS; HEK293 TREx D1 cells, calcium flux, dopamine EC20 potentiation; potentiation, % at 10 µM; 0.036% of 360,000 active; in the data active = potentiation above about 30%; also: 0% is about no effect
The depositor's hits bear a star; ? = inconclusive; . = not tested or not shown; ! = not confirmed by another sample. This is a sample that favours compounds with a hit; in the whole collection about 6% have one here.

SMILES | DRD3 antagonist | D1 agonist | D3 ag | D1 antag | D1 PAM
CCOC(=O)c1c(C)oc2nc(C)nc(NCCc3ccc(SC)cc3)c12 | . | 5 | 6 | -32* | -6
CN1C(=O)[C@@](O)(c2cn(C)c3ccccc23)c2cc(Br)ccc21 | 9 | . | 2 | . | .
COc1ccc(CC(=O)NNC(=O)Cc2ccc(OC)cc2)cc1 | . | 1 | . | -10 | 1
CCCc1cc(=O)[nH]c(SCC(=O)c2cc(C)n(-c3cc(C)on3)c2C)n1 | 17 | 12 | 30 | -4 | -6
Cc1cc(-c2c(C)[nH]n(-c3ccc(Cl)cc3)c2=O)n[nH]1 | -60* | 2 | -11 | 31 | -1
Cc1ccc2nc(/C(C#N)=C/c3cccc(Br)c3)[nH]c2c1 | . | 3 | -15 | -2 | -5
O=C(Nc1cnc2ccccc2c1)N1CCOCC1 | -67* | 1 | -5 | 6 | 2
Cc1cccc(C)c1OCCN1CCCC1 | -8 | -1 | -10 | -3 | -3
COc1ccc(OC)c(C(O)c2ncc(-c3ccccc3OC)[nH]2)c1 (configuration not stated) | 16 | . | -3 | . | .
CCCCC(c1nnnn1CC1CCCO1)N1CCN(Cc2ccccc2)CC1 (configuration not stated) | -78* | -1 | -6 | 14 | -3
CC(C)OCCCNC(=O)C(NS(=O)(=O)c1ccc2c(c1)c(=O)n(C)c(=O)n2C)c1ccccc1 (configuration not stated) | . | 0 | . | -44* | -1
Cc1ccc(CSc2nnc3[nH]c(=O)cc(-c4ccccc4)n23)cc1 | . | -2 | -1 | . | -3
COc1ccc(NC(=O)C2CCCN(C(=O)Nc3ccc(OC)cc3)C2)cc1 (configuration not stated) | -23 | 1 | -6 | 7 | -4
CC(C)(C)c1ccc(C(=O)Nc2cccc([N+](=O)[O-])c2)cc1 | ? | 10 | -4 | -16 | -4
Cc1ccsc1/C=N/NC(=O)c1c[nH]c2ccccc12 | -51* | 0 | -1 | 5 | -7
O=C(NC(c1ccccc1)c1cnccn1)C1CCN(CCOc2ccc(Cl)cc2Cl)CC1 (configuration not stated) | -84* | . | -13 | . | .
Cc1cc(SC#N)cc(C)c1NC(=O)CCl | -10 | 2 | -5 | -13 | 0
Oc1ccc(C[C@H]2CNC(=S)N2CC2CCCN2C[C@H](Cc2ccccc2)N2C[C@H](Cc3ccc(O)cc3)N(CC3CCCCC3)C2=S)cc1 (some centres not stated) | -29 | . | -6 | . | .
CCOc1ccc(C2c3c(-c4ccc(C)cc4)n[nH]c3C(=O)N2c2ccc(Cl)cc2)cc1 (configuration not stated) | . | 8 | 14 | -1 | -1
CC(Oc1cccc(Cl)c1)C(=O)Nc1ccc(S(=O)(=O)N(C)C2CCN(C)CC2)cc1 (configuration not stated) | 0 | 94* | -3 | -62* | -8
CC(=O)c1sc(N/N=C\c2c(O)ccc3ccccc23)nc1C | -54* | . | -10 | . | .
Cc1ccc(Cn2cc(CCC(=O)NC3CCCCC3)c3ccccc32)cc1 | . | 0 | 13 | 1 | 1
COc1ccc(N2CCN(C(CNC(=O)C(=O)NCCCN(C)C)c3cccnc3)CC2)cc1 (configuration not stated) | . | 1 | 4 | -35* | -2
COc1cc(OC)c(-c2nc3cnccc3n2C)cc1OC | 17 | 1 | -3 | -7 | 3
COc1cc(C(=O)OCCCN(C)C)cc(OC)c1OC | -3 | 1 | 5 | -39* | -2
SMILES | DRD3 antagonist | D1 agonist | D3 ag | D1 antag | D1 PAM
Cc1ccccc1-c1nc(CS(=O)CC(=O)NCCc2ccc(Cl)cc2)c(C)o1 (configuration not stated) | -5 | 34*! | 0 | -65*! | -11
O=C(CCNC(=O)c1ccc(Cl)cc1)NC1CCCCCC1 | 6 | 2 | -4 | -2 | -9
CCCCc1ccc(N/C(N)=N/c2nc(C)cc(C)n2)cc1 | 18 | 64* | 16 | -8 | 4
CCN(CC)S(=O)(=O)c1cccc(C(=O)N/N=C2\CC(=O)CC(C)(C)C2)c1 | 2 | 4 | 0 | -18 | -2
CC(Sc1ccc2c(c1)OCCO2)C(=O)Nc1ccc2c(c1)OCO2 (configuration not stated) | 4 | 1 | -5 | -18 | 0
OCCN1CCN(CCCN2c3ccccc3Sc3ccc(Cl)cc32)CC1 | ? | 12 | -94 | -83* | -6
COC(=O)C1=C(C)N(Cc2ccc(OC)cc2)C(=O)/C1=C\c1ccco1 | 0 | 2 | 1 | -34* | -10
CCCN(CCC)C(=O)c1cc2c(=O)n3cccc(C)c3nc2s1 | 4 | 0 | -8 | -60*! | 3
